In one assay the test system is FXR:RXRa (NR concentration 270 nM, RXRa partner concentration 90 nM). Description: PBM binding z-score (relative to random genomic background probes); higher = stronger binding; sequences stand for … in GC…GCGATTGACAGCGTAGAATGAAGG
In outline:
(§1)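 For binding z-scores, the reference was random background probes on custom Agilent 4×180K protein-binding microarrays. These arrays were incubated 1 h with ligand-free nuclear receptor dimers in PBS pH 7.4, 2% milk, 0.02% Triton X-100, 1 mM DTT, 0.2 mg/mL BSA and 0.4 mg/ml salmon testes DNA. Fluorescence was scanned after antibody detection of each partner (one per run) and regression-normalized.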
Regarding GCTAGCAGGCCATTTGAGTCACTCAATGACGGGC, the PBM binding z-score was -0.524.

For TAGCCTAGGTCATTCAGGGGCCAGTATAGAAAGC, the PBM binding z-score came to 4.58.

On to ATCTCTAGTTAAAGTTCAGTGAAAGATCGATAGA, for which the PBM binding z-score is 1.49.

As to ATATGTAGGTTAGCTGGGTTCATTCAGACTAGGC, the PBM binding z-score was determined as 1.75.

As to TCTATTAGTTCATTAGGGCAACCGAAACAGCGGA, the PBM binding z-score was found to be 1.12.

For the sequence CCTGCTAGGTCATGGTCCGCTAATCTACAGTATG, the PBM binding z-score was determined as 3.61.

With TGTAGCAGGCCAGAGGGTCACTCAAGAGGTACGG, the PBM binding z-score stood at 0.921.

As for CGAACTAGGTCAGAACAAGACAGTGAAGGATGAT, the PBM binding z-score worked out at 0.848.

Consider ATCTCTAGGTAACAAGTTGAGTGAAAGAGAGGAC, for which the PBM binding z-score was 0.601.

AGTCAAAGCTCAGGACGAGGTAACGTAAAGCACG had a PBM binding z-score of -0.244.

On to ACTAGTTGGTCAGCTGAGGTCAGACACAATTCGG, for which the PBM binding z-score is 2.41.

Take CCTTACGGGTCACGCGGTTATAGCACGACGAGCG: the PBM binding z-score worked out at 6.26.

The sequence TCTTGTAGAGCAAGCAGGTTAAGAAAGCCTGAGT returned a PBM binding z-score of -0.159.

Consider ATACCAAGGGGATCGTGAGGTCGTTGATACTAAC, for which the PBM binding z-score stood at 0.492.

Take AGTCAAAGTTCAGGTCGAGGTAACGTAAAGCACG: the PBM binding z-score was found to be 4.82.

The sequence CCAGACAGGTGAGAAGGTAACCCAGCCTCGATTA showed a PBM binding z-score of 0.179.

As to CCTAGCAGGCCAATCTGGGTCACTCAAGGCTTGA, the PBM binding z-score was found to be 1.5.

For TCATATAGGTACAGGTGAAAGTCGAACGATATGA, the PBM binding z-score was 0.652.

Consider CAAACTAGGTCAAGGACAAAGTCGGTTTGTGCCA, for which the PBM binding z-score came out at 3.65.

The sequence TCAAATAGGTAATACAGGTGAAAGTCGGCATCTA registered a PBM binding z-score of 0.834.

GCTTGTAGATCGAGGTTAAGAAAGACTAAGCTAA displayed a PBM binding z-score of 0.262.

Sequence ACTATTAGTTCAGACGAGGGCAACCGATAGGTTG returned a PBM binding z-score of 1.07.

Take AATATTAGTTGAGACGAGGGCAACCGATAGGTTG: the PBM binding z-score was determined as 0.383.

On to GCATATAGGTAATACAAGGTGATAGTCCGATTGT, for which the PBM binding z-score came out at 1.42.

In turn, CCTACTGGTCCACGAAAGGTCATTGATTCAGTGA showed a PBM binding z-score of 3.9.

For GCGAGTGGGGCATCAGCAGGTTACCATAACTTAA, the PBM binding z-score is -0.42.

Sequence AGAATGAGGTTGTTAAGATCAGGGAATTGCGGTC yielded a PBM binding z-score of 0.00995.

In turn, TCCAGCAGGCCAGAGGGTCACTCAAGAGGTACGG displayed a PBM binding z-score of 0.97.

In the case of GCTTGTAGATAAAGGTTAAGAAAGACTAAGCTAA, the PBM binding z-score was 0.528.

The sequence CAGCCTAGGTCTGGGCCAGTATAGGAGGAACGTT displayed a PBM binding z-score of -0.847.

On to CCTAGTTGGTCGAGGTCACACACGCTATAGGTAC, for which the PBM binding z-score was 4.44.

The sequence ACTCGGAGCACAAAGGTCAGAGCTACGCCAGTGA returned a PBM binding z-score of 3.44.

Regarding TCATATAGGTAAAAGGTGAAAGTCGGTGTGGTAA, the PBM binding z-score is 1.8.

As to CCTCGGAGGCCAGAAGGTCAGAGCTGTCCGCTTT, the PBM binding z-score was 1.46.

The sequence TATACAGGGTCAAAGGCCCGAGTACGAATGTCGA gave a PBM binding z-score of 6.5.

CGTCCAAGGTCAATGCTCGGTCAGTGAAAGCATT registered a PBM binding z-score of 5.98.

With TCTATTACTTGAAGGGCAACCGACGAGTCCGTTT, the PBM binding z-score turned out to be 0.851.

CCGAGTAGTTTATGGGGCATTCAGGCAACGGTGA showed a PBM binding z-score of 0.0687.

For TCGAGTAGATTAGTCGGGGCATTCAGCCAACATA, the PBM binding z-score is -0.148.

CGTCCAAGATCAGCAGGTCAGTGAAAGCGACGTG gave a PBM binding z-score of 0.239.

The test system of a further assay is LXRa:RXRa (NR concentration 270 nM, RXRa partner concentration 90 nM). The assay is described as above. In outline: as §1
In turn, GCTAGCAGGCCATTTGAGTCACTCAATGACGGGC returned a PBM binding z-score of -0.643.

Sequence TAGCCTAGGTCATTCAGGGGCCAGTATAGAAAGC registered a PBM binding z-score of 3.73.

Turning to ATCTCTAGTTAAAGTTCAGTGAAAGATCGATAGA, the PBM binding z-score came out at 2.07.

Take ATATGTAGGTTAGCTGGGTTCATTCAGACTAGGC: the PBM binding z-score was found to be 4.53.

Regarding TCTATTAGTTCATTAGGGCAACCGAAACAGCGGA, the PBM binding z-score came out at 1.73.

Sequence CCTGCTAGGTCATGGTCCGCTAATCTACAGTATG yielded a PBM binding z-score of 2.3.

TGTAGCAGGCCAGAGGGTCACTCAAGAGGTACGG showed a PBM binding z-score of 0.677.

With CGAACTAGGTCAGAACAAGACAGTGAAGGATGAT, the PBM binding z-score stood at 0.591.

ATCTCTAGGTAACAAGTTGAGTGAAAGAGAGGAC showed a PBM binding z-score of 0.354.

Take AGTCAAAGCTCAGGACGAGGTAACGTAAAGCACG: the PBM binding z-score is -0.551.

For ACTAGTTGGTCAGCTGAGGTCAGACACAATTCGG, the PBM binding z-score turned out to be 1.65.

In the case of CCTTACGGGTCACGCGGTTATAGCACGACGAGCG, the PBM binding z-score came to 4.51.

For TCTTGTAGAGCAAGCAGGTTAAGAAAGCCTGAGT, the PBM binding z-score was -0.27.

Sequence ATACCAAGGGGATCGTGAGGTCGTTGATACTAAC returned a PBM binding z-score of 0.487.

The sequence AGTCAAAGTTCAGGTCGAGGTAACGTAAAGCACG registered a PBM binding z-score of 4.08.

For the sequence CCAGACAGGTGAGAAGGTAACCCAGCCTCGATTA, the PBM binding z-score was 0.277.

Regarding CCTAGCAGGCCAATCTGGGTCACTCAAGGCTTGA, the PBM binding z-score turned out to be 1.42.

TCATATAGGTACAGGTGAAAGTCGAACGATATGA showed a PBM binding z-score of 0.533.

CAAACTAGGTCAAGGACAAAGTCGGTTTGTGCCA: the PBM binding z-score worked out at 2.54.

Consider TCAAATAGGTAATACAGGTGAAAGTCGGCATCTA, for which the PBM binding z-score was 1.29.

GCTTGTAGATCGAGGTTAAGAAAGACTAAGCTAA showed a PBM binding z-score of 1.09.

In turn, ACTATTAGTTCAGACGAGGGCAACCGATAGGTTG had a PBM binding z-score of 1.31.

On to AATATTAGTTGAGACGAGGGCAACCGATAGGTTG, for which the PBM binding z-score was 0.45.

GCATATAGGTAATACAAGGTGATAGTCCGATTGT displayed a PBM binding z-score of 0.97.

Turning to CCTACTGGTCCACGAAAGGTCATTGATTCAGTGA, the PBM binding z-score turned out to be 4.86.

GCGAGTGGGGCATCAGCAGGTTACCATAACTTAA displayed a PBM binding z-score of -0.14.

Sequence AGAATGAGGTTGTTAAGATCAGGGAATTGCGGTC yielded a PBM binding z-score of 0.0148.

In the case of TCCAGCAGGCCAGAGGGTCACTCAAGAGGTACGG, the PBM binding z-score is 1.16.

As to GCTTGTAGATAAAGGTTAAGAAAGACTAAGCTAA, the PBM binding z-score was found to be 2.06.

In turn, CAGCCTAGGTCTGGGCCAGTATAGGAGGAACGTT registered a PBM binding z-score of -0.864.

CCTAGTTGGTCGAGGTCACACACGCTATAGGTAC had a PBM binding z-score of 4.08.

Sequence ACTCGGAGCACAAAGGTCAGAGCTACGCCAGTGA yielded a PBM binding z-score of 3.72.

Turning to TCATATAGGTAAAAGGTGAAAGTCGGTGTGGTAA, the PBM binding z-score stood at 2.29.

In turn, CCTCGGAGGCCAGAAGGTCAGAGCTGTCCGCTTT came in with a PBM binding z-score of 1.39.

Sequence TATACAGGGTCAAAGGCCCGAGTACGAATGTCGA returned a PBM binding z-score of 6.07.

As to CGTCCAAGGTCAATGCTCGGTCAGTGAAAGCATT, the PBM binding z-score came to 5.55.

Sequence TCTATTACTTGAAGGGCAACCGACGAGTCCGTTT gave a PBM binding z-score of 1.02.

In the case of CCGAGTAGTTTATGGGGCATTCAGGCAACGGTGA, the PBM binding z-score was -0.0173.

TCGAGTAGATTAGTCGGGGCATTCAGCCAACATA: the PBM binding z-score was -0.282.

As to CGTCCAAGATCAGCAGGTCAGTGAAAGCGACGTG, the PBM binding z-score worked out at 0.32.
